Experimental findings from PubChem BioAssay (EPA / NIEHS) are described below.

Assay [1] has as its target human Peroxisome Proliferator-activated Receptor alpha (PPARa), PPARA (gene 5465) (UniProt Q07869). The assay can be described thus: ATG_PPARa_TRANS: Attagene TRANS-FACTORIAL HepG2 Assay for human Peroxisome Proliferator-activated Receptor alpha (PPARa) (AID 2283001).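 On AC50: potency for gain of reporter signal over DMSO so agonist or activator.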 In outline: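 HepG2 cells transiently transfected with multiplexed GAL4-UAS reporter units and chimeric NR-Gal4 constructs were dosed for 24 h. Reporter mRNA was measured by RT-PCR with fluorescent labelling and capillary electrophoresis; gain of signal fitted against DMSO.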

The target in assay [2] is human Peroxisome Proliferator-activated Receptor delta (PPARd), PPARD (gene 5467) (UniProt Q03181). The assay can be described thus: ATG_PPARd_TRANS: Attagene TRANS-FACTORIAL HepG2 Assay for human Peroxisome Proliferator-activated Receptor delta (PPARd) (AID 2283002). In a few lines:
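HepG2 cells transiently transfected with multiplexed GAL4-UAS reporter units and exogenous chimeric NR-Gal4 proteins; 24 h compound exposure. Reporter mRNA measured by RT-PCR, 6-FAM labelling, HpaI digestion and capillary electrophoresis; gain of signal versus DMSO.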

The target in assay [3] is Peroxisome proliferator-activated receptor gamma (Homo sapiens) (UniProt P37231). Put plainly: ATG_PPARg_TRANS: Attagene TRANS-FACTORIAL HepG2 Assay for human Peroxisome Proliferator-activated Receptor-gamma (PPARg) (AID 2283007). In outline: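 Twenty-four hours after chemical dosing of transiently transfected HepG2 cells, isolated RNA was converted to cDNA, reporter sequences amplified and 6-FAM-labelled, then HpaI-digested and analysed by capillary electrophoresis. Signal increase against DMSO was fitted.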
Sequence of Peroxisome proliferator-activated receptor gamma (Homo sapiens) (P37231 whole entry, looked up): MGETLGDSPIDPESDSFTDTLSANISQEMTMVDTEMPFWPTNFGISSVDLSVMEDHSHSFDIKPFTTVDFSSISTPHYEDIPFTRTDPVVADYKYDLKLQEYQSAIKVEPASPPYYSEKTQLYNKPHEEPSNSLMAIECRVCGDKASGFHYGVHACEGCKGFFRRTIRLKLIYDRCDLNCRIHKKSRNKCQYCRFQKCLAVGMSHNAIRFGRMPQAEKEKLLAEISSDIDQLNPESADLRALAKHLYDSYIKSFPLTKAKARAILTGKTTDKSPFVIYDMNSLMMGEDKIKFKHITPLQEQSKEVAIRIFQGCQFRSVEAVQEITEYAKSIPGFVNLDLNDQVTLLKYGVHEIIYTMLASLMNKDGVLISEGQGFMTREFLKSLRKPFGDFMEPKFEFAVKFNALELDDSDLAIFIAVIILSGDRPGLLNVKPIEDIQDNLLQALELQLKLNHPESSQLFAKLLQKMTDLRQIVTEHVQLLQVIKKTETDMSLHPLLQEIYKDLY

Assay [4] concerns the target Nuclear receptor subfamily 1 group I member 2 (Homo sapiens) (UniProt O75469). The assay can be described thus: ATG_PXR_TRANS: Attagene TRANS-FACTORIAL HepG2 Assay for human Pregnane X Receptor (PXR) (AID 2283008). In a few lines:
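HepG2 cells transiently transfected with multiple reporter units, here a PXR-GAL4 chimera driving a GAL4-UAS reporter; 24 h compound exposure. Reporter mRNA measured by RT-PCR, FAM labelling and capillary electrophoresis; gain of signal fitted against DMSO baseline.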

The target in assay [5] is human Retinoic Acid Receptor gamma (RARg), RARG (gene 5916) (UniProt P13631). Put plainly: ATG_RARg_TRANS: Attagene TRANS-FACTORIAL HepG2 Assay for human Retinoic Acid Receptor gamma (RARg) (AID 2283009). In outline: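 HepG2, RARg-GAL4 TRANS system, 24 h exposure; reporter mRNA by RT-PCR + CE fluorescence; increase over DMSO.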
Sequence of human Retinoic Acid Receptor gamma (RARg), RARG (gene 5916) (P13631 whole entry, looked up, the tested form may be a part): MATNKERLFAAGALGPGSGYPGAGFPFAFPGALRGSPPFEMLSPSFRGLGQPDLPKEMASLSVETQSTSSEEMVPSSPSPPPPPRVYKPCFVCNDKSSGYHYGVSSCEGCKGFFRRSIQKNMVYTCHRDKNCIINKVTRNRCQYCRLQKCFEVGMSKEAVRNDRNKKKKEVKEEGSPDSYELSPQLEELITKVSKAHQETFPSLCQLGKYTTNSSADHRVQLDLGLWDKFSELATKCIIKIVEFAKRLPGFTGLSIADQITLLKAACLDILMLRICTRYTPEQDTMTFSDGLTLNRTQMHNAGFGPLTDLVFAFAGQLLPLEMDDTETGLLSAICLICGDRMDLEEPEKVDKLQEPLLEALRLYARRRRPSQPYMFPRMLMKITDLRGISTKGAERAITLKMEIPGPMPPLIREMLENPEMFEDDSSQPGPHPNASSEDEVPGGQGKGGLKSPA
For assay [6], the target named is human RAR-related Orphan Receptor beta (RORb), RORB (gene 6096) (UniProt Q92753). The assay can be described thus: ATG_RORb_TRANS: Attagene TRANS-FACTORIAL HepG2 Assay for human RAR-related Orphan Receptor beta (RORb) (AID 2283010). In outline:
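In this TRANS-format test, human HepG2 cells express chimeric NR-Gal4 fusion proteins driving GAL4-UAS reporters. After 24 h dosing, reporter transcripts are measured by fluorescent RT-PCR/capillary electrophoresis, with DMSO as negative control.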

Assay [7] concerns the target human RAR-related Orphan Receptor gamma (RORg), RORC (gene 6097) (UniProt P51449). The assay can be described thus: ATG_RORg_TRANS: Attagene TRANS-FACTORIAL HepG2 Assay for human RAR-related Orphan Receptor gamma (RORg) (AID 2283011). In outline: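 Chimeric RORg-Gal4 transactivation in transfected HepG2; 24 h exposure; RT-PCR/capillary electrophoresis readout of reporter mRNA, DMSO baseline.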

The target in assay [8] is Retinoic acid receptor RXR-alpha (Homo sapiens) (UniProt P19793). Put plainly: ATG_RXRa_TRANS: Attagene TRANS-FACTORIAL HepG2 Assay for human Retinoid X Receptor alpha (RXRa) (AID 2283012). In outline:
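Cells (HepG2) carried transiently transfected GAL4-responsive reporter units. Following a 24 h chemical incubation, reporter mRNA induction was read via RT-PCR fragment analysis; DMSO served as negative control and baseline.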

The target of assay [9] is human Retinoid X Receptor beta (RXRb), RXRB (gene 6257) (UniProt P28702). The assay can be described thus: ATG_RXRb_TRANS: Attagene TRANS-FACTORIAL HepG2 Assay for human Retinoid X Receptor beta (RXRb) (AID 2283013). In a few lines: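 Multiplexed TRANS reporter assay in HepG2; 24 h dosing; reporter mRNA by RT-PCR/CE fluorescence; gain-of-signal relative to DMSO.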
Sequence of human Retinoid X Receptor beta (RXRb), RXRB (gene 6257) (P28702 whole entry, looked up): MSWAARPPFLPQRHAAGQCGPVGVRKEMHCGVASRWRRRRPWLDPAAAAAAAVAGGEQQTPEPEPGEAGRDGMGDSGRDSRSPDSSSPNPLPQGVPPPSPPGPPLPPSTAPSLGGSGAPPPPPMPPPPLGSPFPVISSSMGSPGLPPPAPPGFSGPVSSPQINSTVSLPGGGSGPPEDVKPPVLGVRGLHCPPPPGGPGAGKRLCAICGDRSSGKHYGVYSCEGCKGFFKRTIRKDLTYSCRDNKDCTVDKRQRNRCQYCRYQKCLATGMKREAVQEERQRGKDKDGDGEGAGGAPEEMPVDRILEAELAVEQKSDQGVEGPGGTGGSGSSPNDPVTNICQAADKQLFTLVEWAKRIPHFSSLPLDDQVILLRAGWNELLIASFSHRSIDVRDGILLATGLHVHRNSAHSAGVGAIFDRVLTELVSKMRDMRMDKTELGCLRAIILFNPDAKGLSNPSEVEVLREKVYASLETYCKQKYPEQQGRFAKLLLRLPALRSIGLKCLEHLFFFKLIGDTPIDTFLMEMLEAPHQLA
In assay [10] the target is human Thyroid Receptor alpha (THRa1), THRA (gene 7067) (UniProt P10827). The assay can be described thus: ATG_THRa1_TRANS: Attagene TRANS-FACTORIAL HepG2 Assay for human Thyroid Receptor alpha (THRa1) (AID 2283014). In a few lines:
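Measured here is mRNA from a GAL4-UAS reporter in transfected HepG2 cells carrying a Gal4-fused receptor, 24 h post-dose. DMSO served as negative control and baseline.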

Assay [11] is described as follows: BSK_4H_Eotaxin3: BioMAP Diversity Plus: 4H Assay for Eotaxin 3 Biomarker Activity (AID 2283000; active means hit-call score of the fitted dose curve at least 0.9, where 1 is the maximum; inactive means score below 0.9;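 further: CCL26 protein level quantified by ELISA in parallel with SRB cytotoxicity check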). As to conditions: primary human endothelial cells (HUVEC); actives raise or lower the signal. In a few lines:
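ELISA quantitation of CCL26 (Eotaxin-3) protein from chemically dosed human vascular endothelial cells at 24 h; increases and decreases both scored relative to DMSO-treated baseline.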

Read-out in assay [12]: Intercellular Adhesion Molecule 1 (ICAM1), ICAM1 (gene 3383)
The assay can be described thus: BSK_3C_ICAM1: BioMAP Diversity Plus: 3C Assay for Intercellular Adhesion Molecule 1 (ICAM1) Biomarker Activity (AID 2283003; active means hit-call score of the fitted dose curve at least 0.9, where 1 is the maximum; inactive means score below 0.9). Conditions: primary human endothelial cells (HUVEC); actives raise or lower the signal. In outline:
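Human vascular endothelial primary cells, 3C conditions, 24 h treatment. ICAM-1 by ELISA.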

A short description of assay [13]: BSK_3C_Proliferation: Cell Proliferation Assessment in the BioMAP Diversity Plus: 3C Assay (AID 2283006; active means hit-call score of the fitted dose curve at least 0.9, where 1 is the maximum; inactive means score below 0.9). Conditions: primary human endothelial cells (HUVEC). In a few lines: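 Proliferation of human vascular endothelial primary cells after 48 h dosing, quantified as SRB-stained protein at 560 nm relative to DMSO.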
Read-out in assay [14]: Interleukin-1 alpha (IL1a), IL1A (gene 3552)
The assay can be described thus: BSK_BE3C_IL1a: BioMAP Diversity Plus: BE3C Assay for Interleukin-1 alpha (IL1a) Biomarker Activity (AID 2283016; active means hit-call score of the fitted dose curve at least 0.9, where 1 is the maximum; inactive means score below 0.9). Conditions: primary human bronchial epithelial cells; actives raise or lower the signal. In outline: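 Cultures of primary human bronchial epithelial cells receive test chemical. After 24 h, IL-1a is quantified by ELISA, while parallel wells are fixed in TCA and SRB-stained for total protein. Changes in either direction are fitted relative to DMSO.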

Read-out in assay [15]: Monocyte Chemoattractant Protein-1 (MCP1), CCL2 (gene 6347)
Put plainly: BSK_3C_MCP1: BioMAP Diversity Plus: 3C Assay for Monocyte Chemoattractant Protein-1 (MCP1) Biomarker Activity (AID 2283017; active means hit-call score of the fitted dose curve at least 0.9, where 1 is the maximum; inactive means score below 0.9). As to conditions: primary human endothelial cells (HUVEC); actives raise or lower the signal. In outline:
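Using human vascular primary endothelium, researchers measured MCP-1 by ELISA 24 h after treatment, with DMSO serving as negative control for bidirectional fitting.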

Read-out in assay [16]: Monocyte Chemoattractant Protein-1 (MCP1), CCL2 (gene 6347)
Put plainly: BSK_4H_MCP1: BioMAP Diversity Plus: 4H Assay for Monocyte Chemoattractant Protein-1 (MCP1) Biomarker Activity (AID 2283018; active means hit-call score of the fitted dose curve at least 0.9, where 1 is the maximum; inactive means score below 0.9). As to conditions: primary human endothelial cells (HUVEC); actives raise or lower the signal. In a few lines:
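Readout: MCP-1 ELISA on compound-treated HUVEC, sampled 24 h post-dosing. Baseline and negative control DMSO; bidirectional fit. Overt toxicity checked alongside by sulforhodamine B protein staining at time of biomarker measurement.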

Read-out in assay [17]: Human Leukocyte Antigen - DR isotype (HLADR), HLA-DRA (gene 3122)
The assay can be described thus: BSK_3C_HLADR: BioMAP Diversity Plus: 3C Assay for Human Leukocyte Antigen - DR isotype (HLADR) Biomarker Activity (AID 2283019; active means hit-call score of the fitted dose curve at least 0.9, where 1 is the maximum; inactive means score below 0.9;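 further: ELISA of cell-surface HLA-DR on HUVEC 24 h after dosing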). Conditions: primary human endothelial cells (HUVEC); actives raise or lower the signal. In a few lines: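 Compound added to primary HUVEC cultures, 24 h incubation, then HLA-DR determined by ELISA; endpoint derived by bidirectional fitting relative to DMSO negative control.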

Read-out in assay [18]: Interleukin-8 (IL8), CXCL8 (gene 3576)
Put plainly: BSK_3C_IL8: BioMAP Diversity Plus: 3C Assay for Interleukin-8 (IL8) Biomarker Activity (AID 2283020; active means hit-call score of the fitted dose curve at least 0.9, where 1 is the maximum; inactive means score below 0.9). As to conditions: primary human endothelial cells (HUVEC); actives raise or lower the signal. In outline:
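Human vascular endothelial cells (umbilical vein) in the 3C system; IL-8 level detected by ELISA at 24 h post-dose, with DMSO as baseline.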

Assay [19] addresses Retinoic acid receptor alpha (Homo sapiens) (UniProt P10276). Put plainly: ATG_RARa_TRANS: Attagene TRANS-FACTORIAL HepG2 Assay for human Retinoic Acid Receptor alpha (RARa) (AID 2283005). In outline: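 HepG2 cells transiently transfected with multiple reporter units expressing chimeric RARα-GAL4 fusion, with GAL4-UAS-driven reporters. After 24 h compound exposure, reporter mRNA induction quantified by RT-PCR and capillary electrophoresis with fluorescent labeling; gain-of-signal fitted relative to DMSO control.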

Records with an inconclusive call do not appear. Some structures have more than one record in an assay (separate samples or runs), and their calls can disagree. Activity calls are given as the source filed them. How the source made its calls, unless noted: active means hit-call score of the fitted dose curve at least 0.9, where 1 is the maximum; inconclusive means response in the unintended direction; inactive means score below 0.9.

The term AC50 denotes the concentration giving half of the maximal activity seen.

Sequence of human Thyroid Receptor alpha (THRa1), THRA (gene 7067) (P10827 whole entry, looked up, the tested form may be a part): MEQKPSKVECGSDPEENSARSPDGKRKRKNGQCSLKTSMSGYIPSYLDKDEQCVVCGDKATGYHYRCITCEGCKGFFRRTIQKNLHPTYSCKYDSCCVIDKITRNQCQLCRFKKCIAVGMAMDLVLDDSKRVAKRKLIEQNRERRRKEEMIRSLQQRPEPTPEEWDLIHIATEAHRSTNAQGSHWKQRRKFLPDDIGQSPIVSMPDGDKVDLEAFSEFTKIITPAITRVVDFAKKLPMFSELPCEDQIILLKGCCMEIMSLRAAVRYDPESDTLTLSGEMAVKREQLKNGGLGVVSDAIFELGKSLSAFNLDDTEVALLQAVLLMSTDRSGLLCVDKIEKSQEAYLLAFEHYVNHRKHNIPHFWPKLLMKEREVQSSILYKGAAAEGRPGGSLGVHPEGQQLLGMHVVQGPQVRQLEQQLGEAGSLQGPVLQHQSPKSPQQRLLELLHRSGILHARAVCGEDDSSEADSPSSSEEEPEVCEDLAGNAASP
Sequence of Retinoic acid receptor alpha (Homo sapiens) (P10276 whole entry, looked up, the tested form may be a part): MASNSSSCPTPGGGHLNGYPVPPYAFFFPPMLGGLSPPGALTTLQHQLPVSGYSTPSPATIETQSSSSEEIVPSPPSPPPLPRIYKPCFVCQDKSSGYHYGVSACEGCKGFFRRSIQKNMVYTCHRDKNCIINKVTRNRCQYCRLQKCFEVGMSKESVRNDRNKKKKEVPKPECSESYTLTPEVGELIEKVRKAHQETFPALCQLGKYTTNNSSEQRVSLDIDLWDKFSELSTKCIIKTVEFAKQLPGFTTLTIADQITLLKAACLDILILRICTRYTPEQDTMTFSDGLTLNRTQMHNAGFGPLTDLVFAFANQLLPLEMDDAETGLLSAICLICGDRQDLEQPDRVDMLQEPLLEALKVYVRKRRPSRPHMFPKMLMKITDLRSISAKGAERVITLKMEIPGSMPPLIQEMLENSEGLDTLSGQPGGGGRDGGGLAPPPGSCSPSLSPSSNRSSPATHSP
Sequence of human RAR-related Orphan Receptor beta (RORb), RORB (gene 6096) (Q92753 whole entry, looked up, the tested form may be a part): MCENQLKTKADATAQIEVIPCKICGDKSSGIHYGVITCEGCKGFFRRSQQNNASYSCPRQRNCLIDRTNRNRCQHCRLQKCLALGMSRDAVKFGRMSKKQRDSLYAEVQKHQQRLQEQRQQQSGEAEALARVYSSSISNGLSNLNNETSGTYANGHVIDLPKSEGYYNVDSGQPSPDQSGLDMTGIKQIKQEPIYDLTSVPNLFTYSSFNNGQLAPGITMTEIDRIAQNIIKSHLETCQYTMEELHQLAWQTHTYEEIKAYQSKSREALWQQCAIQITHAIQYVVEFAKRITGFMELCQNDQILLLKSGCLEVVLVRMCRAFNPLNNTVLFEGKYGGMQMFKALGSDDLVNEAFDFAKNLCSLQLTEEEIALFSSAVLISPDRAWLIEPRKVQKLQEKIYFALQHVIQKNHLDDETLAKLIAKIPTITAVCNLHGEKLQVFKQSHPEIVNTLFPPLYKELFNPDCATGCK
Sequence of Nuclear receptor subfamily 1 group I member 2 (Homo sapiens) (O75469 whole entry, looked up, the tested form may be a part): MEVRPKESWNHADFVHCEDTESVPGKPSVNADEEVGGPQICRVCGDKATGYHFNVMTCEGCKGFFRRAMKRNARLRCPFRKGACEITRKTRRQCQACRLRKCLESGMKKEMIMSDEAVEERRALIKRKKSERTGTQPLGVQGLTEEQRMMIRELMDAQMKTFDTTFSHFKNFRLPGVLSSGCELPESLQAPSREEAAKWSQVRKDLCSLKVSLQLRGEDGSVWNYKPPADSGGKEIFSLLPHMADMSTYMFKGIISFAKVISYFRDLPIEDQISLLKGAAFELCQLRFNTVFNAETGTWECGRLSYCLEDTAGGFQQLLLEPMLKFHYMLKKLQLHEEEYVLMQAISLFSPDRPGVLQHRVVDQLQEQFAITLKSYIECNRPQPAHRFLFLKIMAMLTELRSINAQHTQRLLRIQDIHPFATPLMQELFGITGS
Sequence of Retinoic acid receptor RXR-alpha (Homo sapiens) (P19793 whole entry, looked up, the tested form may be a part): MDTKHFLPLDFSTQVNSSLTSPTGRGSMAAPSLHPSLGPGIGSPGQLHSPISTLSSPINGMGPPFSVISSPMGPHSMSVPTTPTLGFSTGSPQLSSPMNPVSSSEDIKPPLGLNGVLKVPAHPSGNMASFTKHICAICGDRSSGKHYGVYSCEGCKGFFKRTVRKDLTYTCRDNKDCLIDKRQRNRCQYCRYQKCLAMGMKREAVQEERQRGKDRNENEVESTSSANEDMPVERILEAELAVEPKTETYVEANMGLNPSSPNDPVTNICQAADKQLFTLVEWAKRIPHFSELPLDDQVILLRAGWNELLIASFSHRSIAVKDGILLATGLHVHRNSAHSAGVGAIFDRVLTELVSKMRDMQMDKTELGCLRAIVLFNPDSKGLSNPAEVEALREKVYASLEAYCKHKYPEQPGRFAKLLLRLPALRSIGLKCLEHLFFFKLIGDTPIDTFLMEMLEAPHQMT
Sequence of human Peroxisome Proliferator-activated Receptor delta (PPARd), PPARD (gene 5467) (Q03181 whole entry, looked up, the tested form may be a part): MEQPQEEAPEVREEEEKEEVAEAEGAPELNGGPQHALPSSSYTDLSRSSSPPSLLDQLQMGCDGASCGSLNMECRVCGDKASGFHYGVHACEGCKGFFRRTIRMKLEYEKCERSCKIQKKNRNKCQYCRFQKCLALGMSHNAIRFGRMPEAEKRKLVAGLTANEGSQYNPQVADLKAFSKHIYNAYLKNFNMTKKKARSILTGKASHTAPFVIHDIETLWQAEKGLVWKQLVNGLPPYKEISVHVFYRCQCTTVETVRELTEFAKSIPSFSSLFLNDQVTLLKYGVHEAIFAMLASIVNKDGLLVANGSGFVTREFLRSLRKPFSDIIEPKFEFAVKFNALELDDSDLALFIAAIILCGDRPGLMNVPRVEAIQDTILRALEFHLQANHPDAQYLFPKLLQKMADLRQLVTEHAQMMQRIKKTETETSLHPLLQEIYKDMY
Sequence of human RAR-related Orphan Receptor gamma (RORg), RORC (gene 6097) (P51449 whole entry, looked up, the tested form may be a part): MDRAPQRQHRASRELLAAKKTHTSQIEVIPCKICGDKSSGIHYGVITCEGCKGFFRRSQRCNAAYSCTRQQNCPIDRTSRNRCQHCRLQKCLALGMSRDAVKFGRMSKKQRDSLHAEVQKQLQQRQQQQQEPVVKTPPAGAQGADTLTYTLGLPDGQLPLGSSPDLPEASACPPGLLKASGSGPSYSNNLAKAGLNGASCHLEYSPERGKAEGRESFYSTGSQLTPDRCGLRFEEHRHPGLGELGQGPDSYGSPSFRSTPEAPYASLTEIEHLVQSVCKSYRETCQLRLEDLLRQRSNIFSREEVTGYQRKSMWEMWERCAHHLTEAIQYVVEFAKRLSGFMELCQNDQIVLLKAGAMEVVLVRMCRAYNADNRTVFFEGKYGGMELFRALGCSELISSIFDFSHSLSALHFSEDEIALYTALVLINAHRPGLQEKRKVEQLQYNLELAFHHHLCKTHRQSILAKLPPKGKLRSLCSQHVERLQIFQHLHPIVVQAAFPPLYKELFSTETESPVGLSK

Turning to `CC(=O)Nc1cc(S(=O)(=O)O)cc2cc(S(=O)(=O)O)c(N=Nc3ccccc3)c(O)c12`, the call in assay [1], in assay [2], in assay [3], in assay [4], in assay [5] and in [6] was inactive. Further, the compound was classed as inactive in assay [7], in assay [8], in [9] and in [10].
Take `CCC(=O)OC(C)(C)C1CC=C(C)CC1` (stereo not given): the compound was called inactive in [1], in assay [2], in [3], in [6], in [8] and in assay [9]. Besides, the half-maximal activity concentration (AC50) in assay [4] is 33.1 µM (active).
`O=C(O)C(F)(F)C(F)(F)C(F)(F)C(F)(F)C(F)(F)C(F)(F)C(F)(F)C(F)F`: the result in assay [11], in [12], in assay [13], in [14], in assay [15] and in assay [16] was inactive. In addition, the outcome in [17] and in [18] was inactive.
As for `NC(N)=NC(N)=NCCc1ccccc1`, the outcome in assay [1], in assay [2], in [19], in assay [3], in assay [4] and in assay [5] was inactive. In addition, the outcome in assay [7] and in assay [10] was inactive.
`O=S(=O)(O)C(F)(F)C(F)(F)OC(F)(F)C(F)(F)F`: the outcome in assay [11], in assay [12], in assay [13], in assay [14], in [15] and in [16] was inactive. The outcome in assay [17] and in assay [18] was inactive. In addition, the AC50 in assay [18] is 5.95 µM (active).
For `CC(=O)Oc1c(C)c(C)c2c(c1C)CC[C@@](C)(CCC[C@H](C)CCC[C@H](C)CCCC(C)C)O2`, the outcome in [1], in assay [2], in [19], in assay [3], in assay [4] and in [7] was inactive. Moreover, the compound was called inactive in assay [9] and in [10].
Regarding `CC=CC(=O)C1=C(C)C=CCC1(C)C`, the outcome in assay [11], in assay [12], in assay [13], in [3], in assay [4] and in assay [7] was inactive. Besides, the result in [9], in [14], in [15], in assay [16], in [17] and in assay [18] was inactive.
Take `C=C(F)C(=O)OC(C(F)(F)F)C(F)(F)F`: the result in assay [11], in assay [12], in [13], in [14], in [15] and in assay [16] was inactive. In addition, the outcome in assay [17] and in assay [18] was inactive.
As for `CC(C)Cc1ccccc1`, the outcome in assay [1], in assay [2], in assay [19], in [4], in assay [6] and in assay [7] was inactive. In addition, the result in [8] and in assay [9] was inactive.
On to `CCCCCCCCCCCCOCCOS(=O)(=O)O`, for which the AC50 in assay [1] was 9.73 µM (active); in assay [3], 18.7 µM (active). The result in assay [2] and in assay [4] was inactive.
Turning to `CCCCOCC(C)OCC(C)O` (stereo not given), the compound was classed as inactive in [1], in [2], in [3], in assay [4], in assay [6] and in [7]. The compound was called inactive in assay [10].
Take `CCC(C)(CCCC(C)C)OC(C)=O` (stereo not given): the compound was called inactive in assay [1], in assay [2], in assay [3], in [4], in assay [6] and in assay [8]. Besides, in assay [9], the AC50 was 64.8 µM (active).
For the compound `O=Cc1ccccc1O`, the call in assay [1], in assay [2], in assay [3], in assay [4], in assay [5] and in assay [6] was inactive. In addition, the result in assay [7], in assay [8], in assay [9] and in assay [10] was inactive.
For the compound `NNC(=O)OCc1ccccc1`, the result in [1], in assay [2], in assay [3], in assay [4], in assay [6] and in [7] was inactive. Also, the result in assay [8], in assay [9] and in [10] was inactive.
